Measurements published in PubChem BioAssay (EPA / NIEHS).
“And” between values parts separate entries of the source, which are not always exact repeats. Equal values may be shown once. The source holds several records for some structures; these can differ, active in one and inactive in another. The source made the active and inactive calls. Rule for the calls: active = hit-call score of the fitted dose curve at least 0.9, where 1 is the maximum; inactive = score below 0.9.

How the values were obtained:
Conditions in all cases: primary human HUVEC with PBMC; actives raise or lower the signal
[1] = read-out: Macrophage colony-stimulating factor (MCSF), CSF1 (gene 1435); test: BSK_LPS_MCSF: BioMAP Diversity Plus: LPS Assay for Macrophage colony-stimulating factor (MCSF) Biomarker Activity (AID 2283083)
How it was run: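 Bidirectional fit versus DMSO of ELISA-measured M-CSF in co-cultured human umbilical vein endothelial cells and PBMC, sampled 24 h after dosing.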

[2] = read-out: Tissue Factor, F3 (gene 2152); test: BSK_LPS_TissueFactor: BioMAP Diversity Plus: LPS Assay for Tissue Factor Biomarker Activity (AID 2283084)
How it was run: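 Read-out: CD142 ELISA, 24 h. System: LPS-driven human endothelial/PBMC co-culture. Analysis: up- or down-signal fitted against DMSO.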

[3] = read-out: Tumor necrosis factor (Homo sapiens) (UniProt P01375); test: BSK_LPS_TNFa: BioMAP Diversity Plus: LPS Assay for Tumour Necrosis Factor alpha (TNFa) Biomarker Activity (AID 2283085);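 for AC50: TNFa protein level quantified by ELISA in the co-culture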
How it was run: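 ELISA-based TNFa endpoint in a human endothelial–PBMC co-culture sampled 24 h post-exposure. Curves were fitted in both directions using DMSO as baseline of activity.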

[4] = read-out: Vascular cell adhesion molecule 1 (VCAM1), VCAM1 (gene 7412); test: BSK_LPS_VCAM1: BioMAP Diversity Plus: LPS Assay for Vascular cell adhesion molecule 1 (VCAM1) Biomarker Activity (AID 2283086)
How it was run: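 Measured by ELISA: VCAM-1 in LPS-activated HUVEC/PBMC co-cultures 24 h after treatment. Values reflect bidirectional fitting with DMSO as baseline.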

CD38, CD38 (gene 952) = test: BSK_SAg_CD38: BioMAP Diversity Plus: SAg Assay for CD38 Biomarker Activity (AID 2283087)
How it was run: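 Measures CD38 on a human endothelial/PBMC co-culture driven by SEB and TSST-1, 24 h after compound exposure, using ELISA with fluorescence detection; DMSO defines baseline for bidirectional curve fitting.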

CD40, CD40 (gene 958) = test: BSK_SAg_CD40: BioMAP Diversity Plus: SAg Assay for CD40 Biomarker Activity (AID 2283088)
How it was run: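 Endpoint derived by fitting increases or decreases versus DMSO controls. CD40 is detected by fluorescence ELISA in a human vascular co-culture of endothelium and PBMC at 24 h.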

CD69, CD69 (gene 969) = test: BSK_SAg_CD69: BioMAP Diversity Plus: SAg Assay for CD69 Biomarker Activity (AID 2283089);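 for AC50: cell surface CD69 protein quantified by ELISA with fluorescence detection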
How it was run: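 Endothelial/PBMC co-culture; chemical added; 24 h incubation; CD69 ELISA with fluorescence detection; bidirectional fit vs DMSO.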

[5] = read-out: Monocyte Chemoattractant Protein-1 (MCP1), CCL2 (gene 6347); test: BSK_SAg_MCP1: BioMAP Diversity Plus: SAg Assay for Monocyte Chemoattractant Protein-1 (MCP1) Biomarker Activity (AID 2283090)
How it was run: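 Values derive from bidirectional fitting of ELISA-measured MCP1 against DMSO controls. Readings were taken 24 h after dosing human vascular endothelial cells co-cultured with peripheral blood mononuclear cells under superantigen stimulation.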

[6] = read-out: E-selectin (Homo sapiens) (UniProt P16581); test: BSK_SAg_Eselectin: BioMAP Diversity Plus: SAg Assay for Eselectin Biomarker Activity (AID 2283091)
How it was run: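 Endpoint values derive from bidirectional fitting relative to DMSO, using ELISA-measured E-selectin in a human vascular co-culture (umbilical vein endothelium plus PBMC) sampled 24 h after dosing.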

[7] = read-out: Monokine induced gamma interferon (MIG), CXCL9 (gene 4283); test: BSK_SAg_MIG: BioMAP Diversity Plus: SAg Assay for Monokine induced gamma interferon (MIG) Biomarker Activity (AID 2283092)
How it was run: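 Measures CXCL9 protein by ELISA in a human vascular primary-cell co-culture (umbilical vein endothelium with PBMC) 24 h after chemical addition. Activity is scored up or down from the DMSO control.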

Measured: AC50

Tumor necrosis factor (Homo sapiens), sequence (P01375 whole entry, looked up): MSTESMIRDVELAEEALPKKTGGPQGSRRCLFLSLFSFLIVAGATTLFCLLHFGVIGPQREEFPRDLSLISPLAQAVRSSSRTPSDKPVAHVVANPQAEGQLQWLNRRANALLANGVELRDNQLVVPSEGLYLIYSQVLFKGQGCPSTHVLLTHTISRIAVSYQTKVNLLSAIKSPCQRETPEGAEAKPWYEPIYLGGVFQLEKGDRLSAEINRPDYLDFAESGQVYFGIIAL
E-selectin (Homo sapiens), sequence (P16581 whole entry, looked up): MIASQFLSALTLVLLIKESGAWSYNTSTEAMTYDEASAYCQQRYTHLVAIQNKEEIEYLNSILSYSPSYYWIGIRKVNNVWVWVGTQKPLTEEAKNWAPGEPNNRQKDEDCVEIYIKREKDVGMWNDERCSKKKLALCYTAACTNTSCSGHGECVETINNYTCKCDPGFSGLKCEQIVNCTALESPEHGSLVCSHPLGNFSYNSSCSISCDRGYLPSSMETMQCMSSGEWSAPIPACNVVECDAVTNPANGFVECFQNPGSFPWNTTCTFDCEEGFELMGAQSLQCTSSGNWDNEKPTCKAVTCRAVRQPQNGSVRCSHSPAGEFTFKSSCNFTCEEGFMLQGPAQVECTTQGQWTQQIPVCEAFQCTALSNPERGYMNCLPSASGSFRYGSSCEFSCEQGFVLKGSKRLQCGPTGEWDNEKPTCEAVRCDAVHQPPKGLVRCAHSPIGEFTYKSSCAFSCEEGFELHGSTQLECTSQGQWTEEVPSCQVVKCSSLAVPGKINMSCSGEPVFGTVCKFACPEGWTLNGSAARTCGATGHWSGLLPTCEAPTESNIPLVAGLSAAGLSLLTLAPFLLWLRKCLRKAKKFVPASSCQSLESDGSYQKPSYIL

CC(=O)OCCC(C)C
inactive: [1] | [2] | [3] | [4] | CD38, CD38 (gene 952) | CD40, CD40 (gene 958) | CD69, CD69 (gene 969) | [5]

Cc1c(-c2cccnc2)c2ccccc2n1CCCCC(=O)O
inactive: [1] | [2] | [3] | [4] | CD38, CD38 (gene 952) | CD40, CD40 (gene 958) | CD69, CD69 (gene 969) | [5] | [6] | [7]

O=C(O)CC(O)C(=O)O (configuration not stated)
inactive: [1] | [2] | [3] | [4] | CD38, CD38 (gene 952) | CD40, CD40 (gene 958) | CD69, CD69 (gene 969) | [5]

CC(=O)c1ccc2c(c1)[C@H](NC(=O)c1ccc(F)cc1)[C@@H](O)C(C)(C)O2
inactive: [1] | [2] | [3] | [4] | CD38, CD38 (gene 952) | CD40, CD40 (gene 958) | CD69, CD69 (gene 969) | [5] | [6]

Fc1ccccc1[C@@H](F)COC1CCC(Nc2ncnc3[nH]ncc23)CC1 (some centres not stated)
active: [1] 20 µM | CD38, CD38 (gene 952) 20 µM | CD40, CD40 (gene 958) 16.3 µM | CD69, CD69 (gene 969) 24.2 µM | [5] 31.6 µM
inactive: [2] | [3] | [4] | [7]

Nc1cccc(N)c1
inactive: [1] | [2] | [3] | [4] | CD38, CD38 (gene 952) | CD40, CD40 (gene 958) | CD69, CD69 (gene 969) | [5]

CN(C)c1ccc(N=NS(=O)(=O)O)cc1
active: [2] 5.8 µM | [4] 10.4 µM
inactive: [1] | [3] | CD38, CD38 (gene 952) | CD40, CD40 (gene 958) | CD69, CD69 (gene 969) | [5] | [7]

COc1ccc(-n2nc(C(F)F)cc2-c2ccc(S(C)=O)cc2)cc1 (configuration not stated)
active: [3] 2.57 µM | CD69, CD69 (gene 969) 2.28 µM | [5] 1.13 µM
inactive: [1] | [2] | [4] | CD38, CD38 (gene 952) | CD40, CD40 (gene 958) | [7]

O=c1[nH]c2ccc(S(=O)CCN3CCC(Cc4ccc(F)cc4)CC3)cc2o1 (configuration not stated)
inactive: [1] | [2] | [3] | [4] | CD38, CD38 (gene 952) | CD40, CD40 (gene 958) | CD69, CD69 (gene 969) | [5]

CCOC(=O)COc1ccc2c(c1)CC(NCC(O)c1cccc(Cl)c1)CC2 (configuration not stated)
active: [1] 34.5 µM | [4] 31.3 µM | CD38, CD38 (gene 952) 29.2 µM | CD40, CD40 (gene 958) 28.8 µM | [5] 27.7 µM
inactive: [2] | [3] | [6] | [7]

Cn1c(=O)cc(Oc2ccc(F)cc2F)c2cnc(NCC(C)(C)O)nc21
active: [2] 0.58 µM | [3] 5.06 µM
inactive: [1] | [4] | CD38, CD38 (gene 952) | CD40, CD40 (gene 958) | [5]

COC(=O)c1c(Cl)c(Cl)c(C(=O)OC)c(Cl)c1Cl
inactive: [2] | [3] | [4] | CD38, CD38 (gene 952) | [5] | [6] | [7]
active: [1] 20 µM | CD40, CD40 (gene 958) 20 µM

CC(=O)OC[C@H]1O[C@@](COC(C)=O)(O[C@H]2O[C@H](COC(C)=O)[C@@H](OC(C)=O)[C@H](OC(C)=O)[C@H]2OC(C)=O)[C@@H](OC(C)=O)[C@@H]1OC(C)=O
inactive: [1] | [2] | [3] | [4] | CD38, CD38 (gene 952) | CD40, CD40 (gene 958) | [5] | [7]

CC[C@H]1CC[C@H](NCc2cc3c(cc2OC)[C@H]2C[C@H]2C(=O)N3C)[C@H](c2ccccc2)N1
inactive: [1] | [2] | [3] | [4] | CD38, CD38 (gene 952) | CD40, CD40 (gene 958) | [5] | [6] | [7]

Cn1cnc([N+](=O)[O-])c1Sc1ncnc2nc[nH]c12
inactive: [2] | [3] | CD38, CD38 (gene 952) | CD40, CD40 (gene 958) | [5]
active: [3] 19.2 µM and 15.7 µM | [4] 25.3 µM and 6.4 µM and 13.7 µM | CD38, CD38 (gene 952) 12.1 µM | CD40, CD40 (gene 958) 13.3 µM and 8.21 µM | [5] 19.9 µM and 12.6 µM

CCOCCOCCOCCO
inactive: [1] | [2] | [3] | [4] | CD38, CD38 (gene 952) | CD40, CD40 (gene 958) | [5] | [6] | [7]

Cc1ccc(C)c(O)c1
active: [3] 0.796 µM
inactive: [1] | [2] | [4] | CD38, CD38 (gene 952) | CD40, CD40 (gene 958) | [5] | [6] | [7]

Nc1nc2ncc(CNc3ccc(C(=O)N[C@@H](CCC(=O)O)C(=O)O)cc3)nc2c(=O)[nH]1
inactive: [1] | [2] | [3] | [4] | CD38, CD38 (gene 952) | CD40, CD40 (gene 958) | [5] | [6]

CC(C)CC(C)(O)C#CC(C)(O)CC(C)C (configuration not stated)
inactive: [1] | [2] | [3] | [4] | CD38, CD38 (gene 952) | CD40, CD40 (gene 958) | [5] | [6] | [7]

O=C(O)c1cccc(N(Cc2cccnc2)c2ccc(OC(F)F)c(OC(F)F)c2)c1
active: [2] 9.14 µM | [3] 1.95 µM | [4] 15.9 µM | CD38, CD38 (gene 952) 3.61 µM | CD40, CD40 (gene 958) 13.7 µM | CD69, CD69 (gene 969) 4.01 µM | [5] 6.77 µM | [6] 1.81 µM

Clc1nc(Cl)c(Cl)c(Cl)c1Cl
active: [1] 32.2 µM | [2] 33.1 µM | [3] 31.7 µM | [4] 32.3 µM | CD38, CD38 (gene 952) 34.4 µM | CD40, CD40 (gene 958) 30 µM | [5] 31.4 µM | [6] 25.1 µM | [7] 31.2 µM
